Outcome and AC50 data for 13 compounds are collected here from PubChem BioAssay (EPA / NIEHS).

Inconclusive results are not listed. Activity calls are given as the source filed them. How the source made its calls, unless noted: active means hit-call score of the fitted dose curve at least 0.9, where 1 is the maximum; inactive means score below 0.9.

Test [1] is described as follows: CCTE_Harrill_HTTr_Viability_MCF7: CCTE's 6-hour Cell Viability Assessment for the High-Throughput Transcriptomics (HTTr) Platform, in MCF-7 cells cultured in DMEM + 10% fetal bovine serum, Harrill Lab (AID 2284010). The method, boiled down: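 MCF-7 cells in DMEM + 10% FBS, 384-well, exposed 6 h to an eight-point dilution series. Membrane integrity scored by high-content imaging of propidium iodide exclusion; bidirectional fit versus DMSO.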

A short description of test [2]: CCTE_Harrill_HTTr_Apoptosis_MCF7: CCTE's 6-hour Apoptosis Assessment for the High-Throughput Transcriptomics (HTTr) Platform, in MCF-7 cells cultured in DMEM + 10% fetal bovine serum, Harrill Lab (AID 2284011). The essentials:
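Apoptosis in MCF-7 cells grown in DMEM with 10% fetal bovine serum was scored after a six hour exposure by high content imaging of caspase-3/7 activation (CellEvent Caspase 3/7 Green), with DMSO serving as negative control and baseline.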

Test [3] in a line: CCTE_Harrill_HTTr_CellCount_MCF7: CCTE's Cell Proliferation Assessment for the High-Throughput Transcriptomics (HTTr) Platform, Harrill Lab (AID 2284012; active means hit-call score of the fitted dose curve at least 0.9, where 1 is the maximum;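 further: cells exposed to compound for six hours; intended direction is loss of nuclei count meaning fewer cells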). The method, boiled down: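 MCF7 cells exposed 6 hours to an eight-point dilution series; Hoechst-stained nuclei counted by high-content imaging. Bidirectional curve fitting against DMSO baseline.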
Test [4] can be described thus: CCTE_Shafer_MEA_acute_burst_number: CCTE's Neural Acute Assay for Single-Electrode Bursts, Shafer Lab (AID 2284013). The essentials:
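Primary rat cortical neurons on 16-electrode MEA wells, treated on DIV 13 or 15 with compound at 0.03-40 uM. Single-electrode burst count from 40-min recordings at 37 C before and after exposure; percent change from baseline per well, DMSO negative control.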

Test [5] can be described thus: CCTE_Shafer_MEA_acute_burst_duration_mean: CCTE's Neural Acute Assay for Mean Burst Duration, Shafer Lab (AID 2284014).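 Further: hits are decreases in mean burst duration relative to DMSO controls.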 The essentials: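 Rat primary cortical neurons on 48-well MEA, treated at DIV 13 or 15 with 0.03-40 uM in at least 3 wells. Value is percent change in mean burst duration, comparing 40 min recordings at 37 C before and during exposure.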
The nature of test [6]: CCTE_Shafer_MEA_acute_per_burst_spike_number_mean: CCTE's Neural Acute Assay for Average Number of Spikes Per Burst, Shafer Lab (AID 2284015).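 Further: hits are decreases in mean spikes per burst versus baseline.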 The essentials:
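We recorded spontaneous network firing of rat cortical neurons for 40 min before and 40 min during exposure to compound at 0.03-40 uM, at 37 C. Spikes were detected adaptively at 8x rms noise, and the change in average spikes per burst was fitted against DMSO.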

Test [7] in a line: CCTE_Shafer_MEA_acute_interburst_interval_mean: CCTE's Neural Acute Assay for Mean Interburst Interval, Shafer Lab (AID 2284016).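 Further: percent change of mean interburst interval versus each well's own pre-dose baseline; curves fitted for decrease in interburst interval relative to DMSO.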 The essentials: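 MEA recording of spontaneous network bursting in primary rat cortical cultures; mean interburst interval was compared before and after a 40-min compound exposure (0.03-40 uM) and expressed as percent change, relative to DMSO.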
The nature of test [8]: CCTE_Shafer_MEA_acute_burst_percentage_mean: CCTE's Neural Acute Assay for Percentage of Spikes in a Burst, Shafer Lab (AID 2284017).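 On AC50: curve fitted for loss of signal so potency reflects decreased burst percentage.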 The method, boiled down: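 Compounds were tested at 0.03-40 uM on primary rat cortical neuron networks grown over microelectrodes, with at least three wells per compound. Spontaneous firing was recorded for 40 min before and 40 min after dosing, and the change in burst percentage was computed per well.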

A short description of test [9]: CCTE_Shafer_MEA_acute_per_network_burst_spike_number_mean: CCTE's Neural Acute Assay for Average Number of Spikes in a Network Burst, Shafer Lab (AID 2284019).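 On AC50: curve fitted for loss of signal so actives reduce spikes per network burst.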 The method, boiled down: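 Rat primary cortical neurons on 48-well MEA at DIV 13 or 15, 37 C; compounds 0.03-40 uM, at least three wells each. 40-min baseline then 40-min exposure recording; percent change in mean spikes per network burst.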

Test [10] can be described thus: CCTE_Shafer_MEA_acute_per_network_burst_spike_number_std: CCTE's Neural Acute Assay for Standard Deviation of Number of Spikes in a Network Burst, Shafer Lab (AID 2284020).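 Further: fitted for decrease in spike-number SD versus DMSO so actives lower it.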 The method, boiled down:
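Rat primary cortical neurons on 48-well MEA (16 electrodes/well), treated DIV 13 or 15 at 0.03-40 uM, ≥3 wells per compound. 40 min recordings at 37 C before and after dosing; value is percent change in network-burst spike-number SD, negative direction vs DMSO.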

Test [11] can be described thus: CCTE_Shafer_MEA_acute_per_network_burst_electrodes_number_mean: CCTE's Neural Acute Assay for Mean Number of Electrodes in a Network Burst, Shafer Lab (AID 2284021).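 Further: curves fitted for decreases only so hits reduce electrodes per burst.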 The method, boiled down: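 Percent change from baseline in average electrode count per network burst, rat cortical cultures on 48-well MEAs; 40-min recordings each side of exposure, DIV 13 or 15; threshold 8x rms noise; DMSO as negative control.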

The nature of test [12]: CCTE_Shafer_MEA_acute_network_burst_percentage: CCTE's Neural Acute Assay for Percentage of Network Bursts, Shafer Lab (AID 2284022).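 Further: curves fitted for loss so actives lower network burst percentage.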 The essentials: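 On DIV 13 or 15, at least three wells of rat cortical neurons per compound are dosed at 0.03-40 uM. Spontaneous firing is detected at 8x rms noise for 40 min before and after dosing at 37 C. The percent change in network-burst spike share is reported.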

A short description of test [13]: CCTE_Shafer_MEA_acute_cross_correlation_area: CCTE's Neural Acute Assay for Area of Cross Correlation, Shafer Lab (AID 2284024).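 Further: area under pooled inter-electrode spike cross-correlation near zero lag as percent change from own baseline; curves fitted for loss of cross-correlation area so actives lower synchrony.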 The essentials: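 Extracellular recordings from cultured rat cortical neurons measure network synchrony as cross-correlation area; each well's post-compound value (0.03-40 uM, 40 min) is compared with its own 40 min baseline to give percent change.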

A short description of test [14]: CCTE_Shafer_MEA_acute_cross_correlation_HWHM: CCTE's Neural Acute Assay for Cross Correlation at Half Width at Half Maximum, Shafer Lab (AID 2284026).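 Further: percent change per well from pre-dose baseline in spike cross-correlogram half width; hits are a decrease in cross-correlogram half width relative to DMSO.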 The essentials: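 Percent change in cross-correlogram half width at half maximum, narrower meaning more synchrony, was derived per well from paired 40-min recordings before and during exposure to 0.03-40 uM compound in rat cortical cultures at 37 C.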

A short description of test [15]: CCTE_Shafer_MEA_acute_synchrony_index: CCTE's Neural Acute Assay for Synchrony, Shafer Lab (AID 2284027).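 Further: network synchrony index of spontaneous spiking in primary rat cortical neurons on MEAs; fitted for loss of signal so actives lower synchrony relative to DMSO.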 The essentials: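 Primary rat cortical neurons on 48-well MEAs, dosed at 0.03–40 uM on DIV 13 or 15. Spikes are recorded for 40 min at 37C before and after exposure, and synchrony index (0–1) is expressed as percent change from baseline per well.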
For test [16], the target named is Estrogen receptor (Homo sapiens) (UniProt P03372). Briefly: CCTE_Deisenroth_AIME_384WELL_LUC_Active: CCTE's 384-well Estrogen Receptor Transactivation Assay with AIME metabolic competence (ERTA luciferase; metabolism positive), Deisenroth Lab (AID 2284030; active means hit-call score of the fitted dose curve at least 0.9, where 1 is the maximum). The method, boiled down:
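Estrogenic luciferase signal in VM7Luc4E2 cells is measured at 24 hour, after chemicals have been preconditioned 2 hours with PB/BNF-induced rat hepatic S9 in alginate. Gain of signal is fitted relative to 17beta-estradiol, across 0.002 - 200 uM.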

The nature of test [17]: CCTE_Deisenroth_AIME_384WELL_CTox_Active: Cytotoxicity Assessment (CTOX) in CCTE's 384-well Estrogen Receptor Transactivation Assay with AIME metabolic competence (metabolism positive), Deisenroth Lab (AID 2284037; active means hit-call score of the fitted dose curve at least 0.9, where 1 is the maximum;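 further: chemicals first conditioned 2 h by alginate-bound induced rat liver S9 before cells; activity means signal loss indicating cell death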). The method, boiled down:
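Chemicals pre-incubated 2 hours with alginate-immobilised phenobarbital/beta-naphthoflavone-induced male Sprague Dawley rat liver S9, then conditioned medium applied 24 hour to VM7Luc4E2 cells. Viability by fluorogenic protease substrate; 10-point series 0.002 - 200 uM.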

Estrogen receptor (Homo sapiens), sequence (P03372 whole entry, looked up): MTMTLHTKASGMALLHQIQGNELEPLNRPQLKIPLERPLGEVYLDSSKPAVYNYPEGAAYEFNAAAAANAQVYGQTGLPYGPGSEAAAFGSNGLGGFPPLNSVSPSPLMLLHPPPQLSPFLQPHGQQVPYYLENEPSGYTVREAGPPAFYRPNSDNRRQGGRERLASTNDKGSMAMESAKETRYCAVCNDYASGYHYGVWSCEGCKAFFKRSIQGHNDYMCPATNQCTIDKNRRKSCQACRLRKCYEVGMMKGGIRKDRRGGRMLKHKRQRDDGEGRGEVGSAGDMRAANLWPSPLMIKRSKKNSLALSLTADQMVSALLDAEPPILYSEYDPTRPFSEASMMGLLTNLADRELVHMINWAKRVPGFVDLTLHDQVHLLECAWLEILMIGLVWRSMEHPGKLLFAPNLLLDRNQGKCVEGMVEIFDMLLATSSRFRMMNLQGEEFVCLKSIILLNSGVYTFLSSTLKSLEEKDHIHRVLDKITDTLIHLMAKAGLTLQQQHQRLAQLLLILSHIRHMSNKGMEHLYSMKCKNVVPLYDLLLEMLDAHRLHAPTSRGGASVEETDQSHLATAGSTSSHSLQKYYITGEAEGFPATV

Regarding `CCOc1cccc(-n2cc(C(=O)N3CCN(c4cc(C(=O)O)c5ccccc5c4)CC3)nc2-c2ccc(C)cc2)c1`, the result in [1], in test [2] and in [3] was inactive.

By AC50 is commonly meant the concentration at which the activity in the assay is half-maximal. In the case of `Cc1[nH]cnc1C[C@H]1CCc2c(C)c3ccccc3n2C1=O`, the outcome in test [1], in test [2], in [3], in test [4], in test [5] and in test [6] was inactive. Further, the outcome in test [7], in [9], in [10] and in test [13] was inactive. Moreover, the AC50 is 9 µM (active) in test [8]; 17.8 µM (active) in test [11]; 24.2 µM (active) in test [12]; 30.7 µM (active) in [14]; 8.89 µM (active) in test [15].

As for `CC(=O)OC[C@H]1O[C@@](COC(C)=O)(O[C@H]2O[C@H](COC(C)=O)[C@@H](OC(C)=O)[C@H](OC(C)=O)[C@H]2OC(C)=O)[C@@H](OC(C)=O)[C@@H]1OC(C)=O`, the outcome in test [1] was inactive.

As for `CCOC(=O)CC(CC(=O)OCC)(OC(C)=O)C(=O)OCC`, the outcome in [1] and in [2] was inactive.

Regarding `CCCCC(CC)COC(=O)c1ccc(C(=O)OCC(CC)CCCC)cc1` (centres undefined), the result in [1] was inactive.

As to `O=C1CCCCCN1`, the result in test [1] was inactive.

In the case of `O=C(O)CCN(C1(C(=O)NO)CCCC1)S(=O)(=O)c1ccc(Oc2ccc(F)cc2)cc1`, the result in test [1], in test [2], in test [3], in test [4], in test [5] and in test [6] was inactive. Besides, the compound was classed as inactive in [7], in test [8], in test [9], in test [10], in test [11] and in [12]. Moreover, the call in test [13], in [14] and in test [15] was inactive.

Turning to `COc1ccc(/C=C/S(=O)(=O)NC(=O)c2ccc(C)cc2Cl)cc1`, the outcome in test [1] was inactive.

For the compound `C[C@](N)(Cc1ccc(O)c(O)c1)C(=O)O`, the result in test [1] was inactive.

For `COc1cccc(-c2ccc(/C=C\CN3CCCCCC3)cc2Cl)c1`, the outcome in [1], in [2], in test [3], in test [4], in test [5] and in [6] was inactive. Further, the call in [7], in test [10], in [11], in [12], in test [14] and in [15] was inactive. Besides, the call in test [16] and in [17] was inactive. Besides, the AC50 was 1.34 µM (active) in test [8], 3.94 µM (active) in test [9] and 3.7 µM (active) in test [13].

For `O=C(CCCCCCCCc1cccnc1)N1CCC(C=C(c2ccccc2)c2ccccc2)CC1`, in test [1], the outcome was inactive.

Regarding `CC[C@H]1CC[C@H](NCc2cc3c(cc2OC)[C@H]2C[C@H]2C(=O)N3C)[C@H](c2ccccc2)N1`, the result in [1], in [2], in [3], in test [5], in [6] and in [9] was inactive. The compound was classed as inactive in test [10], in test [11], in test [12], in [13] and in test [15]. The AC50 in test [4] is 3.09 µM (active); in test [7], 7.83 µM (active); in test [8], 30.9 µM (active); in test [14], 20 µM (active).

Consider `Nc1cccc(N)c1`, for which the result in test [1] was inactive.
